Reference: the supplement of paper PMC3545927
The list shows a part of the results. The hit rate among all sequences tested is not known here.

B1: HC1189 (peptide)
chain: CASGTFPINAAGNASASA
B2: HC812 (peptide)
chain: CAGGCSGGAYAGNASASA
B3: HC1472 (peptide)
chain: CAFLVQAWKSAGNASASA
B4: HC1545 (peptide)
chain: CAPPGDPPQPAGNASASA
B5: HC1117 (peptide)
chain: CAVQWMNRLIAGNASASA
B6: HC457 (peptide)
chain: CATYSRCGSGAGNASASA
B7: HC270 (peptide)
chain: CAAILHTPGCAGNASASA
B8: FS-2278 (peptide)
chain: CARLLRDADDAGNASASA
B9: FS-1894 (peptide)
chain: CARGPRSATHAGNASASA
B10: FS-2438 (peptide)
chain: CARPPREEGKAGNASASA
B11: FS-2935 (peptide)
chain: CARGPRSYPHAGNASASA
B12: FS-2993 (peptide)
chain: CARLLRSLTHAGNASASA
B13: FS-1712 (peptide)
chain: CARGPRSSSAAGNASASA
B14: FS-2580 (peptide)
chain: CARPPRSTCQAGNASASA
B15: FS-3019 (peptide)
chain: CARPPRGFQPAGNASASA
B16: FS-2044 (peptide)
chain: CARLRRLLWIAGNASASA
B17: HC853 (peptide)
chain: CAIKGGRHLIAGNASASA
B18: HC2296 (peptide)
chain: CADGEVVTSTAGNASASA
B19: HC929 (peptide)
chain: CAVRLRAYMNAGNASASA
B20: HC785 (peptide)
chain: CAYKVLVLNPAGNASASA
B21: FS-2810 (peptide)
chain: CARSKRDEKLAGNASASA
B22: FS-2381 (peptide)
chain: CARSKRYVHLAGNASASA
B23: FS-2307 (peptide)
chain: CARSKRRWAPAGNASASA
B24: FS-2087 (peptide)
chain: CARSKRDPDLAGNASASA
B25: FS-3169 (peptide)
chain: CARSKRDSTYAGNASASA
B26: FS-2606 (peptide)
chain: CARSKRPSTDAGNASASA
B27: FS-2303 (peptide)
chain: CARSGRDSGYAGNASASA
B28: FS-3082 (peptide)
chain: CARSKKPKGLAGNASASA
B29: FS-1928 (peptide)
chain: CARSKRDYTPAGNASASA
B30: HC1026 (peptide)
chain: CAKALGLLQTAGNASASA
B31: HC1020 (peptide)
chain: CAEQGMMLAEAGNASASA
B32: HC619 (peptide)
chain: CAGLLRFCALAGNASASA
B33: FS-2384 (peptide)
chain: CARTKRNAKIAGNASASA
B34: FS-2060 (peptide)
chain: CARPWKSVSEAGNASASA
B35: HC2045 (peptide)
chain: CAVVCCSLSYAGNASASA
B36: FS-2031 (peptide)
chain: CARIPREVSEAGNASASA
B37: FS-1708 (peptide)
chain: CARGARLVSEAGNASASA
B38: FS-2731 (peptide)
chain: CARNQRDAWIAGNASASA
B39: FS-3106 (peptide)
chain: CARTKRFVSEAGNASASA
B40: FS-2612 (peptide)
chain: CARTKRKPSIAGNASASA
B41: FS-2826 (peptide)
chain: CARTKRFLSYAGNASASA
B42: HC870 (peptide)
chain: CARGLDVSVIAGNASASA
B43: HC912 (peptide)
chain: CAAPGERPSGAGNASASA

Target: furin, P09958
Sequence (P09958 whole entry): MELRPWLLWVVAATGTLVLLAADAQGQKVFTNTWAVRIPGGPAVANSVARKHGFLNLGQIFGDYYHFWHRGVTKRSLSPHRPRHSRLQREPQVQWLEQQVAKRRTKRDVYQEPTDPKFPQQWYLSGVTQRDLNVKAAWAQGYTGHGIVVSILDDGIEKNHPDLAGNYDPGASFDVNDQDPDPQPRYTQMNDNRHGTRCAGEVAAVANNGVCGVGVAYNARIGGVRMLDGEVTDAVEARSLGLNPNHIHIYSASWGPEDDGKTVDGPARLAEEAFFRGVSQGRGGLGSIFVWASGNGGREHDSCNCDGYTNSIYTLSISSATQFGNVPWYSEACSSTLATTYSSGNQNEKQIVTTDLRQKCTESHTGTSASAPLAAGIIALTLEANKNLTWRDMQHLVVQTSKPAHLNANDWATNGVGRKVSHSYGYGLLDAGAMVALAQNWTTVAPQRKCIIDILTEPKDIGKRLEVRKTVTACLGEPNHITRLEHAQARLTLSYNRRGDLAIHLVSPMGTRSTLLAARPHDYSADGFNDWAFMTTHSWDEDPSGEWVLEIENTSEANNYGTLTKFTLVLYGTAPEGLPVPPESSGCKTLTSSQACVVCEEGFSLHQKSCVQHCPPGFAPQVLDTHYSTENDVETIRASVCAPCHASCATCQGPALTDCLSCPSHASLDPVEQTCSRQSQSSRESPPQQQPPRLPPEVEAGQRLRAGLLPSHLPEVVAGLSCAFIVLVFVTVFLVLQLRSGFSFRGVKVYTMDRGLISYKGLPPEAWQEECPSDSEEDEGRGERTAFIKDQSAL
Assay: furin cleavage Z-score vs untreated control; higher = more cleavage, active = 3.5 or more, inactive = 1 or less, 8 variable residues between constant flanks
Experimental: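 Multiplexed peptide-cDNA fusion cleavage assay. 8-mer variable peptides flanked by constant Cys-Ala (N-term) and Ala-Gly-Asn-Ala-Ser-Ala-Ser-Ala (C-term) and conjugated to a cDNA oligonucleotide were bead-immobilised via the N-terminus. They were treated with purified furin at a 1:10 enzyme:substrate ratio in 50 mM HEPES pH 7.5, 1 mM CaCl2, 100 mM NaCl for 7.5, 15 or 30 min. Released cDNA was counted by next-generation sequencing, and log counts versus no-furin controls were lowess-adjusted and converted to robust Z-scores.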

Row | Sequence | furin cleavage Z-score (7.5 min) | furin cleavage Z-score (15 min) | furin cleavage Z-score (30 min)
1 | B1 | -0.56 (inactive) | -1.29 (inactive) | -0.783 (inactive)
2 | B2 | 0.0451 (inactive) | -0.928 (inactive) | -1.91 (inactive)
3 | B3 | -0.545 (inactive) | -1.14 (inactive) | 0.129 (inactive)
4 | B4 | 0.491 (inactive) | -1.28 (inactive) | -0.552 (inactive)
5 | B5 | -0.371 (inactive) | -0.656 (inactive) | -0.702 (inactive)
6 | B6 | -0.645 (inactive) | -0.493 (inactive) | 0.00889 (inactive)
7 | B7 | 0.368 (inactive) | 1.18 | -0.0199 (inactive)
8 | B8 | -0.832 (inactive) | -0.574 (inactive) | -0.464 (inactive)
9 | B9 | 3.56 (active) | 2.79 | 2.67
10 | B10 | -0.719 (inactive) | -0.617 (inactive) | -0.558 (inactive)
11 | B11 | -0.268 (inactive) | 1.01 | 0.916 (inactive)
12 | B12 | 1.05 | 3.14 | 4.05 (active)
13 | B13 | -0.135 (inactive) | -0.114 (inactive) | -1.14 (inactive)
14 | B14 | 2.35 | 3.89 (active) | 3.84 (active)
15 | B15 | -1.18 (inactive) | -0.836 (inactive) | -0.248 (inactive)
16 | B16 | -1.02 (inactive) | -0.859 (inactive) | 0.923 (inactive)
17 | B17 | -0.712 (inactive) | -0.368 (inactive) | 0.443 (inactive)
18 | B18 | 0.392 (inactive) | 0.826 (inactive) | -0.278 (inactive)
19 | B19 | 0.615 (inactive) | -1.18 (inactive) | 1.3
20 | B20 | 1.85 | -0.276 (inactive) | -1.39 (inactive)
21 | B21 | 3.32 | 5.67 (active) | 5.15 (active)
22 | B22 | 2.83 | 5.52 (active) | 7.4 (active)

Row | Sequence | furin cleavage Z-score (7.5 min) | furin cleavage Z-score (15 min) | furin cleavage Z-score (30 min)
23 | B23 | 0.891 (inactive) | 0.79 (inactive) | 2.12
24 | B24 | -0.408 (inactive) | 0.763 (inactive) | 0.503 (inactive)
25 | B25 | 6.51 (active) | 7.64 (active) | 7.09 (active)
26 | B26 | -0.273 (inactive) | 0.303 (inactive) | 0.307 (inactive)
27 | B27 | -0.464 (inactive) | -0.846 (inactive) | -1.58 (inactive)
28 | B28 | 0.217 (inactive) | -0.722 (inactive) | -1.55 (inactive)
29 | B29 | 6.07 (active) | 5.96 (active) | 6.83 (active)
30 | B30 | -0.0968 (inactive) | 0.32 (inactive) | -1.95 (inactive)
31 | B31 | 0.411 (inactive) | 0.355 (inactive) | -0.0666 (inactive)
32 | B32 | -0.221 (inactive) | -0.963 (inactive) | 0.576 (inactive)
33 | B33 | 8.15 (active) | 8.32 (active) | 7.88 (active)
34 | B34 | -0.467 (inactive) | 0.327 (inactive) | 1.73
35 | B35 | 0.285 (inactive) | 2.15 | 0.578 (inactive)
36 | B36 | 7.41 (active) | 8.89 (active) | 7.69 (active)
37 | B37 | 0.305 (inactive) | -0.752 (inactive) | 0.671 (inactive)
38 | B38 | -0.28 (inactive) | -0.224 (inactive) | -0.1 (inactive)
39 | B39 | 7.52 (active) | 9.36 (active) | 7.54 (active)
40 | B40 | 0.358 (inactive) | -0.0194 (inactive) | 0.82 (inactive)
41 | B41 | 4.24 (active) | 5.3 (active) | 6.61 (active)
42 | B42 | 1.35 | -0.274 (inactive) | -0.641 (inactive)
43 | B43 | -0.474 (inactive) | 0.136 (inactive) | -0.967 (inactive)
